Shown are actives, neighbours in structure and some others; about 6.7% of the full set was active somewhere.
KB-V1 cytotox: kills drug-selected multidrug resistant KB-V1 cells; KB-V1 MDR cells viability, CellTiter-Glo, 72 h; 400,000 compounds, 3.4% hits; Potency, µM (top dose mostly 46.1 µM), most hits filed as cytotoxic; AID 1347076; also: % is scaled to controls: 0 for no effect and ±100 for the full control effect; nearly all actives have a fitted effect of over 60% in size
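Potencies derive from concentration-effect curves fitted to normalized luminescence (CellTiter-Glo) of KB-V1 cells treated for 72 h at 37 degrees C in phenol-red-free DMEM containing 10% FBS.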
PINK1 modulator: changes PINK1 expression; PINK1 immunofluorescence, high-content cytometry, 24 h; Potency, µM (top dose mostly 76.6 µM), without a hit: at the highest dose activation (PINK1 increase), actives largely listed as activators; 410,000 compounds, 0.2% hits; active = well fitted activation curve with a large enough effect; inconclusive = small, poorly fitted or top-dose-only effect; cell line not stated here; also: % of control where 0% means no effect; nearly all actives have a fitted effect of over 65% in size
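Measures PINK1 amount and localization on or inside mitochondria by immunofluorescence. Stable cells get compounds at 5 concentrations for 24 hours before fixation and staining; CCCP controls included.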
KB-3-1 cytotox: KB-3-1 parental cell cytotoxicity; Potency, µM (titrated, usually from 46.1 µM), hits mostly cytotoxic; AID 1347075; KB-3-1 viability, CellTiter-Glo ATP luminescence, 72 h; 400,000 compounds, 1.4% hits; also: % is scaled to controls: 0 for no effect and ±100 for the full control effect; nearly all actives have a fitted effect of over 60% in size
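Multi-concentration cytotoxicity screen in KB-3-1 cells grown in DMEM lacking phenol red with 10% FBS. After 72 h at 37 °C with compound, ATP-dependent luminescence was recorded.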
SW480 rerep: inducers of DNA re-replication in SW480 colon cancer cells; SW480 DNA re-replication, Hoechst DNA content imaging, 48 h; Potency, µM (top dose mostly 46.1 µM), inactives show top-dose re-replication activation, actives largely listed as activators; 340,000 compounds, 1.8% hits; AID 624297; also: % of control where 0% means no effect; nearly all actives have a fitted effect of over 55% in size
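DNA re-replication was detected as more nuclei of elevated Hoechst intensity after 48 hr exposure to compound (23 nL pinned per well of 250 cells).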
MCF10A rerep: DNA re-replication induction in MCF 10a cells; MCF 10A DNA re-replication, Hoechst nuclear intensity, 48 h; 350,000 compounds, 2.9% hits; Potency, µM (top dose mostly 46.1 µM), without a hit: at the highest dose activity, positive = re-replication, usual class: activators; also: % of control where 0% means no effect; nearly all actives have a fitted effect of over 50% in size
Starred values were filed as active, the others as inactive; [ ] = remark or other dose. Unless noted, calls follow the shape of the dose curve; as a rule, active = well fitted curve in the direction sought with a large enough effect; inconclusive = small, poorly fitted or top-dose-only effect, or another doubt; inactive = no such curve, though single readings can be large; an effect the other way counts as inactive or inconclusive. Potency is read from the fitted curve at half-maximal effect.

`O=c1[nH]c2ccccc2nc1NCc1ccccc1` gave KB-V1 cytotox inactive, PINK1 modulator 4%, KB-3-1 cytotox inactive, SW480 rerep 2% and MCF10A rerep 2%.
Cn1c(=O)[nH]c(=O)c2c1nc(N1CCNCC1)n2Cc1ccccc1 was read as KB-V1 cytotox inactive, PINK1 modulator 2%, KB-3-1 cytotox inactive, SW480 rerep inconclusive and MCF10A rerep 0%.
`Cc1ccc(C(=O)NCC(c2ccc(F)cc2)N2CCOCC2)cc1S(=O)(=O)N1CCOCC1` (stereo not drawn) gave KB-V1 cytotox 21µM*, PINK1 modulator 3%, KB-3-1 cytotox inactive, SW480 rerep -2% and MCF10A rerep 7%.
CCOc1cc(C2C(C#N)=C(N)OC(C)=C2C(C)=O)cc(Br)c1O (stereo not drawn) was read as KB-V1 cytotox inactive, KB-3-1 cytotox inactive, SW480 rerep 2% and MCF10A rerep -2%.
Screening Cc1cccnc1C1=NOC(Cc2ccccc2)C(=O)N1Cc1ccccc1F (stereo not drawn) returned KB-V1 cytotox inconclusive, PINK1 modulator 0% and KB-3-1 cytotox inactive.
`Cc1ccc(S(=O)(=O)Nc2ccc3c(c2)CCC3)cc1C` gave KB-V1 cytotox inconclusive, PINK1 modulator inconclusive, KB-3-1 cytotox inactive, SW480 rerep -3% and MCF10A rerep 1%.
For CC(C)n1cnc2c(NCc3ccccc3)cc(N[C@H](C)CO)cc21 the results were KB-V1 cytotox inactive, PINK1 modulator 4%, KB-3-1 cytotox inconclusive, SW480 rerep 0.65µM* and MCF10A rerep inconclusive.
`Cc1cccc(OCC(=O)Nc2ccc(N3CCN(C(=O)c4ccco4)CC3)cc2)c1C` gave KB-V1 cytotox inactive, PINK1 modulator 4%, KB-3-1 cytotox inactive, SW480 rerep -1% and MCF10A rerep 7%.
For COc1ccccc1N1CCN(C(=O)c2nc(SC)ncc2Cl)CC1 the results were KB-V1 cytotox 4.1µM*, PINK1 modulator 13% and KB-3-1 cytotox 4.1µM*.
Screening Cc1ccc(C(=O)NCc2ccc(N3CCN(C)CC3)cc2)cc1C returned KB-V1 cytotox inconclusive, PINK1 modulator -4%, KB-3-1 cytotox inactive, SW480 rerep 2% and MCF10A rerep 1.6µM*.
Screening CCOC(=O)c1sc2nc(N3CCOCC3)c3c(c2c1N)CC(C)(C)N(C)C3 returned KB-V1 cytotox inactive, PINK1 modulator -1%, KB-3-1 cytotox inactive, SW480 rerep inconclusive and MCF10A rerep inconclusive.
Screening COc1ccc(C(=O)NCCCCNC(=O)c2ccc(OC)c(OC)c2)cc1OC returned KB-V1 cytotox inconclusive, PINK1 modulator 0%, KB-3-1 cytotox inactive, SW480 rerep -3% and MCF10A rerep -10%.
Screening CN1CCN(CCCNC(=O)c2ccc(/C=C3\Oc4ccccc4N(Cc4ccccc4F)C3=O)cc2)CC1 returned KB-V1 cytotox inactive, PINK1 modulator -1%, KB-3-1 cytotox inactive, SW480 rerep 6.5µM* and MCF10A rerep 9.2µM*.
`COc1ccccc1NC(=O)c1nnn(Cc2ccccc2)c1NC(C)=O` gave KB-V1 cytotox inactive, PINK1 modulator -2%, KB-3-1 cytotox inactive, SW480 rerep -2% and MCF10A rerep 0%.
O=C(COC(=O)/C=C/c1ccc([N+](=O)[O-])cc1)NC(c1ccccc1)c1ccccc1 was read as KB-V1 cytotox inactive, PINK1 modulator 3%, KB-3-1 cytotox inactive, SW480 rerep 20% and MCF10A rerep 23µM*.
`NC(=O)c1ccccc1OCC(=O)N1CCc2ccccc2C1` gave KB-V1 cytotox inconclusive, PINK1 modulator 3%, KB-3-1 cytotox inactive, SW480 rerep 10µM* and MCF10A rerep 2%.
For CCCCCCc1cc2cc(-c3nnc(-c4ccccc4OC)o3)c(=O)oc2cc1O the results were KB-V1 cytotox 16µM*, PINK1 modulator inconclusive, KB-3-1 cytotox inconclusive, SW480 rerep 1.2µM* and MCF10A rerep 6%.
`C=CCNC(=S)Nc1sc2c(c1C(=O)OCC)CC(C(C)C)OC2` (stereo not drawn) gave KB-V1 cytotox inconclusive, PINK1 modulator -5%[38.3 µM], KB-3-1 cytotox inactive, SW480 rerep inconclusive and MCF10A rerep 12µM*.
